# Experimental data published in ChEMBL document CHEMBL1201862, “PubChem BioAssay data set” (2004).
# Among all 400,000 compounds or so, about 2,100 (0.53%) were called active. Inconclusive results (about 14%) are left out. No rule for the calls is given here. The list comes from a sample in which actives are over-represented; it also holds similar structures and randomly drawn compounds.
# Target: Ataxin-2 (Homo sapiens) (UniProt Q99700)
# Assay: qHTS for Inhibitors of ATXN expression.
# Assay type: functional
# Ataxin-2 (Homo sapiens), sequence (Q99700 whole entry): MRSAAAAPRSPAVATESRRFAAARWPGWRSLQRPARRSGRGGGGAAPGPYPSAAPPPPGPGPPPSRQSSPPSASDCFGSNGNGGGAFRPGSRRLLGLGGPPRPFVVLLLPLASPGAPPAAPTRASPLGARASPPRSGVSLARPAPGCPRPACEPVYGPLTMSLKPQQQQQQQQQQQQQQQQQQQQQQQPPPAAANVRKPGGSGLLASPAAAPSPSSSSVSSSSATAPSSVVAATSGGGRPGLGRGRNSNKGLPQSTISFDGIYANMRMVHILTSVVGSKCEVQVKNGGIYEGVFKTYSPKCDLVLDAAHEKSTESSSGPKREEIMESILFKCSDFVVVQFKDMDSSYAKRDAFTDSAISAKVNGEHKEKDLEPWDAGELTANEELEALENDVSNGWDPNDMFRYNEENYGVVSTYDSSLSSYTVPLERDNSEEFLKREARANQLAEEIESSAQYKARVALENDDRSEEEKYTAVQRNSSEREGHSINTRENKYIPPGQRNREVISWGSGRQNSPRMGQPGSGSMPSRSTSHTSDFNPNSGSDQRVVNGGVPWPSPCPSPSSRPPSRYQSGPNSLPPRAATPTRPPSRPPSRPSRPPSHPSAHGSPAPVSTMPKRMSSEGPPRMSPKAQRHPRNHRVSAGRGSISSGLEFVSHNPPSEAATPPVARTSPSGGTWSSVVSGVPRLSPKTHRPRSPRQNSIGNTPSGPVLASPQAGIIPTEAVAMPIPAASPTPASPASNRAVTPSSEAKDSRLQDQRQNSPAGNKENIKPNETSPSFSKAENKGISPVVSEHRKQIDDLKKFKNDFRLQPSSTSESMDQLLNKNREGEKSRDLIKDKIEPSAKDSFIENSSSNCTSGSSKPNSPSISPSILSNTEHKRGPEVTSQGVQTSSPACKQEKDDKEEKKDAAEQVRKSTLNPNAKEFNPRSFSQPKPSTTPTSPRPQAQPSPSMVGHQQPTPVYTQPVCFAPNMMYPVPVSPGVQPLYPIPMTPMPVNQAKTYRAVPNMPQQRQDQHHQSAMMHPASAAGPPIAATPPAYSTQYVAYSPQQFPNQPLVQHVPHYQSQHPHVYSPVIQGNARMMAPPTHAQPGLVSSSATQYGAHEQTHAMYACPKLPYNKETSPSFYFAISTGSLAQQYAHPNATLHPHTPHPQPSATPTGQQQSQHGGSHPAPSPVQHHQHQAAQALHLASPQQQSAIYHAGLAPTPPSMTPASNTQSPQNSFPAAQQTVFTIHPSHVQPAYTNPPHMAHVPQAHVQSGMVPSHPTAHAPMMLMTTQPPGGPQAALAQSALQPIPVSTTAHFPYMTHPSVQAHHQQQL
row,Structure (SMILES),Potency
1,CC1CC1C(=O)OCC(=O)c1c(N)n(C)c(=O)n(C)c1=O (stereo not given),inactive
2,COc1cccc(NC(=O)Cn2cc(C(=O)C3CCCCC3)c3ccccc32)c1,39.8 µM (active)
3,CCOC(=O)c1cc2c(=O)n3ccccc3nc2n(C(C)C)/c1=N/C(=O)C(C)(C)Oc1ccc(Cl)cc1,inactive
4,N#CCSc1ccc2nc(-c3ccccc3)cn2n1,inactive
5,CN(C)c1ccc(C=Cc2nccc3ccccc23)cc1,inactive
6,COc1ccc(OC)c(NC(=O)c2c(NCc3ccc(OC)c(OC)c3)sc3c2CCC3)c1,39.8 µM (active)
7,COc1ccc(C2=CC(c3ccc(F)cc3)n3nnnc3N2)cc1 (stereo not given),inactive
8,COCCCn1c(=N)c(C(=O)NCC2CCCO2)cc2c(=O)n3ccccc3nc21 (stereo not given),inactive
9,Cc1ccc(NC(=O)C2CCCN2c2nn3c(=O)cc(C)nc3s2)cc1 (stereo not given),inactive
10,CC(=O)c1c(COC(=O)c2ccc(C)cc2)nc2ccccc2[n+]1[O-],inactive
11,Cc1ccc2nc(-c3ccc(NC(=O)c4cccnc4)cc3)oc2c1,25.1 µM (active)
12,O=C(c1ccc(Br)cc1)c1sc(N2CCOCC2)nc1-c1ccccc1,inactive
13,N#Cc1c(N2CCCC2)ccc(Br)c1Cl,inactive
14,COc1ccc(Nc2nc(Nc3ccc(OC)cc3OC)nc(N3CCN(C)CC3)n2)c(OC)c1,inactive
15,CN(C)CC1CC/C(=C\c2ccc(O)cc2)C1=O (stereo not given),39.8 µM (active)
16,CN(C)CCCNC(=O)c1cc2sc3ccccc3c2s1,inactive
17,CCc1csc(CCNC(=O)C2CCC(=O)N(Cc3ccccc3F)C2)n1 (stereo not given),inactive
18,CC(NS(=O)(=O)c1ccc(Cl)c(Cl)c1)C(=O)OCC(=O)Nc1ccc2c(c1)OCO2 (stereo not given),inactive
19,COc1ccccc1Cc1c(C2CCCCC2)nc2ccc(Br)cn12,17.8 µM (active)
20,O=C(O)c1ccccc1-c1ccc(/C=C/c2cc(C(F)(F)F)nc(O)n2)o1,inactive
21,CN(C)c1nc(NC(C)(C)C)nc(SCC(=O)Nc2ccccc2)n1,inactive
22,Cc1cc(C(=O)Nc2ccc(S(=O)(=O)N3CCOCC3)cc2)c(C)o1,inactive

row,Structure (SMILES),Potency
1,CC1CN(Cc2cnc(Cl)s2)CC(C)O1 (stereo not given),inactive
2,C/C(=N\NC(=O)C1=NNC(=O)C1C)c1cccs1 (stereo not given),inactive
3,CCCn1c(O)nnc1SCC(=O)N(C1CCCCC1)C1CCS(=O)(=O)C1 (stereo not given),inactive
4,C[n+]1c(-c2ccccc2)cc2c(=Cc3ccccc3)c3ccccc3n21,23.8 µM (active)
5,O=C(COc1ccc(Br)cc1)NNC(=O)c1ccc(-n2cncn2)c([N+](=O)[O-])c1,inactive
6,CN(C)C(=O)CCc1ccc2c3c([nH]c2c1)[C@]1(CCC2CCCC2)[C@@H](C(=O)N2CCOCC2)C[C@H](CC(=O)NCc2cccc(C(F)(F)F)c2)C(=O)N1CC3,31.6 µM (active)
7,O=C(c1cccc(Cl)c1)N1CCC(=O)N(C(COCc2cccc(Cl)c2)Cc2ccccc2)CC1 (stereo not given),35.5 µM (active)
8,Cc1ccc(C2=CC(c3ccc(N(C)C)cc3)n3nnnc3N2)cc1 (stereo not given),inactive
9,CCOc1ccccc1NC(=O)/C=C/C(N)=O,39.8 µM (active)
10,CCN(CC(O)CON=C1c2ccccc2-c2ccccc21)S(=O)(=O)c1ccc(Cl)cc1 (stereo not given),17.8 µM (active)
11,CC1=C(C(=O)Nc2ccc(Cl)cc2)C(c2ccc(C(F)(F)F)cc2)n2nnnc2N1 (stereo not given),28.2 µM (active)
12,O=c1ccc2ccc(O)cc2o1,inactive
13,CC(=O)Oc1cc2oc(=O)cc(C)c2cc1OC(C)=O,inactive
14,O=C(OCc1nc(O)c2c(-c3ccccc3)csc2n1)c1cc(Cl)ccc1[N+](=O)[O-],inactive
15,Clc1ccc(C2=Nn3c(nnc3-c3cc(-c4ccccc4)[nH]n3)SC2)cc1,35.5 µM (active)
16,CCCCn1c(=O)nc2n(-c3ccccc3)c3ccccc3cc-2c1=O,inactive
17,COc1ccccc1C(=O)CSc1ccccn1,inactive
18,CCOc1ccc(OCCOc2ccc(/C=C/C(=O)O)cc2OCC)cc1,inactive
19,CCOc1ccc(Nc2nc(N)nc(CSC(=S)N3CCN(c4ccccc4)CC3)n2)cc1,inactive
20,CC1CCCCC1NC(=O)CN1C(=O)c2cccc(N)c2C1=O (stereo not given),inactive
21,CCOc1ccc(S(=O)(=O)N2CCN(C)CC2)cc1NC(=O)c1ccccc1F,inactive
22,CCCCN(CCCC)C(=O)c1cc2c(=O)n3cccc(C)c3nc2s1,inactive

row,Structure (SMILES),Potency
1,CCN(CC(=O)NCc1cccs1)S(=O)(=O)c1ccc([N+](=O)[O-])cc1,inactive
2,O=C(Cn1sc2ccccc2c1=O)Nc1ccccc1,39.8 µM (active)
3,COc1ccc(/C=C2/C(=O)ON=C2C)cc1Br,inactive
4,O=C(c1ccccc1)C(CCC(CN1CCOCC1)C(=O)c1ccccc1)CN1CCOCC1 (stereo not given),14.1 µM (active)
5,O=c1cc(-c2ccccc2)c2ccc3c(c2o1)CN(Cc1cccc(Cl)c1)CO3,inactive
6,Cc1ccc2[nH]c(CSc3nc(C)ccc3C#N)nc2c1,inactive
7,CCCOc1ccc(CCC(=O)N/N=C/c2ccco2)cc1,inactive
8,COc1cccc(-c2cc(C(F)(F)F)c(C#N)c(O)n2)c1,inactive
9,N=c1oc2cc(O)ccc2cc1C(=O)Nc1ccc(F)cc1,inactive
10,CCSc1ccc(-c2nn(-c3ccccc3)cc2/C=C(/C#N)C(=O)NCCCOC)cc1,inactive
11,CCOC(=O)C1(C)C=C(Nc2ccc(NC(C)=O)cc2)C(=O)N1c1ccc(NC(C)=O)cc1 (stereo not given),inactive
12,NC(CCc1ccccc1)c1csc(NC(=O)Nc2cccc(C(F)(F)F)c2)n1 (stereo not given),39.8 µM (active)
13,Cc1ccc2nc3c(cc2c1)c(NC(=O)C(C)(C)C)nn3CC(C)C,inactive
14,O=c1cc(N2CCCCC2)c(-c2ccccc2)nn1Cc1ccccc1,inactive
15,N#Cc1ccccc1NC(=O)CSc1nc(-c2ccccc2)cc(C(F)(F)F)c1C#N,inactive
16,Cc1ccc([C@H]2C[C@@H](O)[C@H](n3cc(-c4ccc(F)cc4)nn3)CN2C(=O)C2CCCCC2)cc1,22.4 µM (active)
17,CCCCOc1c(C(=O)Nc2ccccc2)nnn1-c1ccccc1,inactive
18,CCOC(=O)Cc1c(C)c2ccc(N(CC)CC)cc2oc1=O,inactive
19,CCOc1ccccc1NC(=O)c1ccc2c(O)c(S(=O)(=O)c3ccccc3)c(O)nc2c1,inactive
20,Cc1c(O)ccc2c(CN3CCN(Cc4ccccc4)CC3)cc(=O)oc12,inactive
21,CCN1CCN(C(c2cccs2)C(C)NC(=O)C(C)C)CC1 (stereo not given),inactive
